Assay results reported in the supplement of paper PMC10849652.
The full data set covers some 8,800 targets. This sample favours those with a hit. About 0.5% of all pairs of compound and target were hits. A number with no mark means an inactive call.

Assays:
Test in all cases: log2 fold change, soluble protein after heating vs DMSO (PISA); higher = thermal stabilisation; K562 lysate, 10 uM; active = over 0.2 and 3.5 SD of the protein, either way, in both replicates (recomputed)
nilotinib = compound: Cc1cn(-c2cc(NC(=O)c3ccc(C)c(Nc4nccc(-c5cccnc5)n4)c3)cc(C(F)(F)F)c2)cn1 [nilotinib]
Procedure, shortened: (§1)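 Quantification was by TMTpro 16plex LC-MS/MS with equalised channel sums, applied to the supernatant after 21,000xg for 90 min. Samples were crude K562 extract at 1 mg/mL protein in PBS pH 7.4 with 1 mM MgCl2, treated with 10 μM compound for 30 min, heated for 3 min across 48°C-58°C, pooled and brought to 0.5% NP-40 at 4°C. Values are log-two fold changes in thermal stability relative to solvent controls, from duplicates.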

[1] = compound: Cc1nc(Nc2n[nH]c3c2CN(C(=O)N[C@H](CN(C)C)c2ccccc2)C3(C)C)c2sccc2n1
Procedure, shortened: as §1

dasatinib = compound: Cc1nc(Nc2ncc(C(=O)Nc3c(C)cccc3Cl)s2)cc(N2CCN(CCO)CC2)n1 [dasatinib]
Procedure, shortened: as §1

[2] = compound: Cc1ncc(-c2ccnc(Nc3ccc(S(C)(=O)=O)cc3)n2)n1C(C)C
Procedure, shortened: as §1

[3] = compound: Cn1cc(-c2ccc3c(c2)CCN3C(=O)Cc2cccc(C(F)(F)F)c2)c2c(N)ncnc21
Procedure, shortened: as §1

quisinostat = compound: Cn1cc(CNCC2CCN(c3ncc(C(=O)NO)cn3)CC2)c2ccccc21 [quisinostat]
Procedure, shortened: as §1

tipifarnib = compound: Cn1cncc1[C@@](N)(c1ccc(Cl)cc1)c1ccc2c(c1)c(-c1cccc(Cl)c1)cc(=O)n2C [tipifarnib]
Procedure, shortened: as §1

[4] = compound: NC(=O)Nc1cc(-c2cccc(F)c2)sc1C(=O)N[C@H]1CCCNC1
Procedure, shortened: as §1

[5] = compound: NC(=O)c1cnc(N[C@@H]2CCCC[C@@H]2N)nc1Nc1cccc(-n2nccn2)c1
Procedure, shortened: as §1

[6] = compound: NC1(c2ccc(-c3nc4ccn5c(=O)[nH]nc5c4cc3-c3ccccc3)cc2)CCC1
Procedure, shortened: as §1

Sequence of UniProt Q9H3Z4 (Q9H3Z4 whole entry, looked up): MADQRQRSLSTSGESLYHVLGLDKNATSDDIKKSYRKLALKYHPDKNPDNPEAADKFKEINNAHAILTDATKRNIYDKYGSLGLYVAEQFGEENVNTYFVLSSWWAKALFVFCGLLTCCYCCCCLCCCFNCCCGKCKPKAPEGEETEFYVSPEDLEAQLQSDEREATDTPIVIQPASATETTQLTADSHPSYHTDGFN
Sequence of UniProt P24311 (P24311 whole entry, looked up): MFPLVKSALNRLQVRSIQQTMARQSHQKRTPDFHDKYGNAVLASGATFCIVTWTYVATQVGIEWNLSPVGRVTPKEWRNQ
Sequence of UniProt Q96JB2 (Q96JB2 whole entry, looked up): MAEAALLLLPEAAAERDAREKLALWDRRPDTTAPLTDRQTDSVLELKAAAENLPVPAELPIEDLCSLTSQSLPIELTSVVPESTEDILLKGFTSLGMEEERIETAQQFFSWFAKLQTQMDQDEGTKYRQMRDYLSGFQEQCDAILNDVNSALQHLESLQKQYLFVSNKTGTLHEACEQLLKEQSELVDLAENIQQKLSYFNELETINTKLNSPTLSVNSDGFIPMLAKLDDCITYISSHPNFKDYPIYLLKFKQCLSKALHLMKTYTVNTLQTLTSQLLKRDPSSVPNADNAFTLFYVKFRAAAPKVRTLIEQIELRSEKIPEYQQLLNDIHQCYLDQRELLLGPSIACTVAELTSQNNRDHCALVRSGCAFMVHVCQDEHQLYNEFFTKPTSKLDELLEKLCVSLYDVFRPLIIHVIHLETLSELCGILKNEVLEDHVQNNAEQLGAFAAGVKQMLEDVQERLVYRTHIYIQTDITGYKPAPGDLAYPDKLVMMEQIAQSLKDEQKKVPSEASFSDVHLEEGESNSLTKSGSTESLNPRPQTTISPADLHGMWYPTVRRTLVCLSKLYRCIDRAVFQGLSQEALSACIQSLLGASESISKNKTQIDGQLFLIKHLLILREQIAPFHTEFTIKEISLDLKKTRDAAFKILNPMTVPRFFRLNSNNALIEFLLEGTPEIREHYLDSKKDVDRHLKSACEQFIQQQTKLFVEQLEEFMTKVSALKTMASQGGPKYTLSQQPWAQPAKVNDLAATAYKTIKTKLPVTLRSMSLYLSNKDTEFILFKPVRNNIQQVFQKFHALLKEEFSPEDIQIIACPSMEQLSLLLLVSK
Sequence of UniProt P29373 (P29373 whole entry, looked up): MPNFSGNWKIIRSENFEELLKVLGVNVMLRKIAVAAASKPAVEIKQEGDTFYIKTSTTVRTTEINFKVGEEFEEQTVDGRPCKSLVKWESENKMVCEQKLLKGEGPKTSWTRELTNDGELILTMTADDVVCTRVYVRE
Sequence of UniProt P61923 (P61923 whole entry, looked up): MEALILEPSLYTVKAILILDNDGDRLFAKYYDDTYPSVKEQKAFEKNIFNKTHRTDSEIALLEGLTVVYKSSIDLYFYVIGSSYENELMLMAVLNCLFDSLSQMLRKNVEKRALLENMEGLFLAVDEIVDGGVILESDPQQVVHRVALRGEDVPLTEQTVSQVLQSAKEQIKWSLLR
Sequence of UniProt Q8WUH1 (Q8WUH1 whole entry, looked up): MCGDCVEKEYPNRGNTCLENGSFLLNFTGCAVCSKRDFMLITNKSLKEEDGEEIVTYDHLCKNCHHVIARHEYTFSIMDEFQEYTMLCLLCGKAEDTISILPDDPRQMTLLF
Sequence of UniProt O96017 (O96017 whole entry, looked up): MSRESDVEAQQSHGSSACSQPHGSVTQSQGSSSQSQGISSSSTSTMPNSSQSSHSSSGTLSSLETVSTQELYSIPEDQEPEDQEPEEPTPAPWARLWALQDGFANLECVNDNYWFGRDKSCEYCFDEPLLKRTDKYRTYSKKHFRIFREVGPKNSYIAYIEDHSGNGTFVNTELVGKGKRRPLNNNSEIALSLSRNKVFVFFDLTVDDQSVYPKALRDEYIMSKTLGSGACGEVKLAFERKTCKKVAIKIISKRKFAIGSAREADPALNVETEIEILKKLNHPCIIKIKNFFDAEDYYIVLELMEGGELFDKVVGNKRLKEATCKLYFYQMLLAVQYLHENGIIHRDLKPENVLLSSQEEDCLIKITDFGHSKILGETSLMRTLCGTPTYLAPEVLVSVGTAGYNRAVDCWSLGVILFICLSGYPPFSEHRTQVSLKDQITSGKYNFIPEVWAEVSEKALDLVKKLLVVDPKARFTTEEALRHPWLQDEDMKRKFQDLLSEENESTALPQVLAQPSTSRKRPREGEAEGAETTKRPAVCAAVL
Sequence of UniProt Q96KA5 (Q96KA5 whole entry, looked up): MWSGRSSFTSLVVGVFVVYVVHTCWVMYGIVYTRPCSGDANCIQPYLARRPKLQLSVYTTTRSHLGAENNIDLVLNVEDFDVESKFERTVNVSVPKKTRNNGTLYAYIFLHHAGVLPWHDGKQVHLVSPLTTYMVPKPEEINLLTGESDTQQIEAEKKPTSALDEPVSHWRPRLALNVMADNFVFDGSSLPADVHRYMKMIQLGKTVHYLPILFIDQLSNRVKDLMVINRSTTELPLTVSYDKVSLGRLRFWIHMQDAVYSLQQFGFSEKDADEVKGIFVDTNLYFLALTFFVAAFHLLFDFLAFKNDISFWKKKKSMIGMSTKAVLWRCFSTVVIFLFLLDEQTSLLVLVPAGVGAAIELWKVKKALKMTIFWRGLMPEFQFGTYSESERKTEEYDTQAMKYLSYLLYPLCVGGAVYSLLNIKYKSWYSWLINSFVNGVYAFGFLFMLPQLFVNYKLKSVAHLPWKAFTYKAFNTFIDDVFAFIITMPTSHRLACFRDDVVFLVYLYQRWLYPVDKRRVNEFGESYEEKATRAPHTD
Sequence of UniProt Q9H4E7 (Q9H4E7 whole entry, looked up): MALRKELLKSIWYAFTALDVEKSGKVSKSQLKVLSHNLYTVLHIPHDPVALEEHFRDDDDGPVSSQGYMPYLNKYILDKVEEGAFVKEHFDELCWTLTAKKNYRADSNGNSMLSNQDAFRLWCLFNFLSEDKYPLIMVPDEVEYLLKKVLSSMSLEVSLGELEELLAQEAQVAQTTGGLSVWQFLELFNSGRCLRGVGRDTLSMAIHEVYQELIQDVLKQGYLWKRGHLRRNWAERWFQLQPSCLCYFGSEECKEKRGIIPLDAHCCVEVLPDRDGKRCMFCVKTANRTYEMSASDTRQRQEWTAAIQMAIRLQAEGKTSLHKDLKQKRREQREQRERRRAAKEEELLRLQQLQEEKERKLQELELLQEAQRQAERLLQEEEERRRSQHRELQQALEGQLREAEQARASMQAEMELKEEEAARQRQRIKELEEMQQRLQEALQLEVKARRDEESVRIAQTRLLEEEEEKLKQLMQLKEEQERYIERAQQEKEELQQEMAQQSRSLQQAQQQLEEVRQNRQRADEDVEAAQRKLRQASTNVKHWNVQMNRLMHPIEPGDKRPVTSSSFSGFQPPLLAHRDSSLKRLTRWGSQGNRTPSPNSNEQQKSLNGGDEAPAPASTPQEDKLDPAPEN
Sequence of UniProt Q6PJW8 (Q6PJW8 whole entry, looked up): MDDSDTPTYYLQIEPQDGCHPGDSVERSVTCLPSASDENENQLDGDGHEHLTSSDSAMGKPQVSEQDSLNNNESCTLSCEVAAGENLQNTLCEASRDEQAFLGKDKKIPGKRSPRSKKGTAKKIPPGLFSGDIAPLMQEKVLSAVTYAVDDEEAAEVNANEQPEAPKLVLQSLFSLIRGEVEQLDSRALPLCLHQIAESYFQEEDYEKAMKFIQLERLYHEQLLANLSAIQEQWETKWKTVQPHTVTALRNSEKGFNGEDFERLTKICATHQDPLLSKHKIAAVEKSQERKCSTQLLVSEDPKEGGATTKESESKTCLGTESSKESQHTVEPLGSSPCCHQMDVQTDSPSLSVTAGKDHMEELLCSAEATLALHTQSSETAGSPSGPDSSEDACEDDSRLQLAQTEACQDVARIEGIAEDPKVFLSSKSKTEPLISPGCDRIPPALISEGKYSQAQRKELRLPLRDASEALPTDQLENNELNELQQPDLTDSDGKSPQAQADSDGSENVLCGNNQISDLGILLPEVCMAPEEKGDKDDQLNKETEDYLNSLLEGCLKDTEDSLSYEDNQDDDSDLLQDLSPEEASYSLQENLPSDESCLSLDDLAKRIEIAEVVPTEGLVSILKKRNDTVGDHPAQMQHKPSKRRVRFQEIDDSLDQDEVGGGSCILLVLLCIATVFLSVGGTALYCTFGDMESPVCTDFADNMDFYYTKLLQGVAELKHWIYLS
Sequence of UniProt Q96LJ7 (Q96LJ7 whole entry, looked up): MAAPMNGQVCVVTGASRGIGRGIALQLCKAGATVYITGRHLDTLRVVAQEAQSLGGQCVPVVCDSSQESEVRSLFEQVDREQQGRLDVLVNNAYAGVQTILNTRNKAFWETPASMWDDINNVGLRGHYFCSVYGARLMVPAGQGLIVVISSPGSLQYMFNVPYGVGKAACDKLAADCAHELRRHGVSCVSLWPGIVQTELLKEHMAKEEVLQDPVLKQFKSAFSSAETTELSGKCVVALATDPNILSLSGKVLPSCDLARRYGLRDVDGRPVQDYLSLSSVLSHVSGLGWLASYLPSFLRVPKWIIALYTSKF
Sequence of UniProt O76075 (O76075 whole entry, looked up): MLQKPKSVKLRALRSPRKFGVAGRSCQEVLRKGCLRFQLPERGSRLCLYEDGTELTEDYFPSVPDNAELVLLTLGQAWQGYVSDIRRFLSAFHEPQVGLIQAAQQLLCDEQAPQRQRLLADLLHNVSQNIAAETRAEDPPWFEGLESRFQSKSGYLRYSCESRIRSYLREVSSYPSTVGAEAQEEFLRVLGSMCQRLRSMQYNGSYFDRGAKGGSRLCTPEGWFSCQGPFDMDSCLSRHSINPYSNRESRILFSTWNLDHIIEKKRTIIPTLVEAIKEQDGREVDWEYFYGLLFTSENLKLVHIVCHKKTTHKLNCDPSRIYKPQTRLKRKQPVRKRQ
Sequence of UniProt Q9P003 (Q9P003 whole entry, looked up): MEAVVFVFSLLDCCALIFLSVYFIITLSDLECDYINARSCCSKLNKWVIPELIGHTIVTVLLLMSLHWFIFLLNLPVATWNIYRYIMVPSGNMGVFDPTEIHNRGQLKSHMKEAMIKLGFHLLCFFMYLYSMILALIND

Target | log2 fold change (nilotinib) | log2 fold change [1] | log2 fold change (dasatinib) | log2 fold change [2] | log2 fold change [3] | log2 fold change (quisinostat) | log2 fold change (tipifarnib) | log2 fold change [4] | log2 fold change [5] | log2 fold change [6]
DDR1 isoform 5 (UniProt Q08345) | 0.036 | 0.013 | 0.083 | -0.216 | 0.103 | 0.045 | -0.012 | -0.054 | – | –
DEF6 (UniProt Q9H4E7) | -0.058 | 0.046 | -0.034 | 0.033 | 0.006 | -0.044 | 0.027 | 0.067 | 0.044 | -0.01
CHEK1 (UniProt O14757) | -0.011 | -0.158 | 0.02 | -0.048 | -0.007 | -0.032 | 0.016 | 0.242 (active) | 0.003 | -0.042
COL6A5 (UniProt A8TX70) | 0.134 | 0.009 | -0.11 | -0.185 | -0.038 | -0.377 | -0.236 | 0.017 | 0.051 | -0.014
CNIH4 (UniProt Q9P003) | 0.074 | -0.327 | 0.132 | -0.12 | 0.063 | -0.068 | -0.515 (active) | 0.088 | 0.076 | -0.136
DHRS1 (UniProt Q96LJ7) | -0.009 | -0.043 | 0.063 | -0.064 | -0.042 | 0.012 | 0.055 | -0.001 | 0.033 | -0.026
CTNND1 isoform 3 (UniProt O60716) | -0.027 | -0.02 | 0.006 | -0.017 | 0.009 | -0.065 | -0.06 | 0.027 | 0.065 | -0.065
CXorf38 (UniProt Q8TB03) | 0.029 | 0.013 | -0.04 | 0.053 | -0.034 | 0.004 | 0.002 | 0.006 | 0.049 | 0.009
CHEK2 (UniProt O96017) | -0.022 | 0.285 (active) | 0.04 | -0.007 | 0.05 | -0.057 | 0.023 | 0.326 (active) | 0.013 | 0.035
DENND1B (UniProt Q6P3S1) | 0.042 | -0.073 | 0.073 | -0.05 | -0.09 | -0.16 | 0.017 | 0.211 | 0.2 | 0.209
DHRS11 (UniProt Q6UWP2) | 0.058 | 0.017 | -0.018 | 0.008 | 0.03 | 0.024 | 0.002 | 0.037 | 0.002 | 0
CHML (UniProt P26374) | -0.001 | 0.013 | 0.035 | -0.011 | -0.001 | 0 | -0.031 | -0.015 | -0.008 | 0.002
COPZ1 isoform 4 (UniProt P61923) | 0.012 | 0 | 0.015 | 0.088 | 0.023 | 0.289 | 0.002 | -0.029 | -0.103 | 0.037
COG3 (UniProt Q96JB2) | -0.02 | -0.023 | -0.13 | -0.002 | 0.023 | -0.097 | 0.022 | 0.044 | 0.024 | -0.083
DNAJC5 (UniProt Q9H3Z4) | -0.136 | -0.043 | -0.002 | 0.008 | -0.029 | -0.05 | 0.043 | -0.045 | 0.062 | 0.024
CHURC1 isoform 2 (UniProt Q8WUH1) | 0.055 | -0.029 | 0.016 | -0.09 | -0.001 | -0.074 | 0.027 | 0.018 | -0.041 | -0.083
DFFB (UniProt O76075) | 0.192 | -0.062 | 0.008 | 0.155 | 0.012 | 0.038 | -0.013 | -0.049 | 0.026 | -0.047
DNAJC1 (UniProt Q96KC8) | -0.03 | 0 | -0.09 | -0.012 | 0.016 | 0.04 | 0.004 | 0.026 | -0.028 | 0.028
CTNNBL1 (UniProt Q8WYA6) | -0.034 | 0.02 | 0.025 | -0.013 | -0.065 | -0.008 | -0.019 | 0.02 | 0.011 | -0.138
COG4 (UniProt Q9H9E3) | -0.038 | -0.01 | -0.093 | 0.008 | 0.048 | -0.047 | 0.006 | 0.004 | 0.001 | 0.055
CSTF2 (UniProt P33240) | 0.031 | 0.038 | 0.03 | -0.017 | -0.029 | 0.033 | -0.021 | -0.013 | -0.007 | 0.052
CNST (UniProt Q6PJW8) | 0.125 | 0.029 | 0.023 | -0.123 | 0 | -0.005 | 0.054 | -0.002 | 0 | 0.041
COX7B (UniProt P24311) | 0.001 | 0.017 | -0.008 | 0.016 | 0.025 | 0.047 | 0.023 | -0.03 | -0.047 | 0
CMPK2 (UniProt Q5EBM0) | -0.075 | -0.01 | -0.067 | 0.005 | -0.011 | -0.02 | 0.042 | 0.032 | -0.006 | 0.013
CHMP4A isoform 2 (UniProt Q9BY43) | -0.026 | -0.021 | 0.039 | 0 | -0.011 | -0.145 | 0.017 | -0.029 | -0.02 | -0.009
CINP isoform 3 (UniProt Q9BW66) | -0.13 | 0.065 | -0.073 | 0.19 | 0.024 | 0.015 | -0.009 | 0.034 | 0.03 | –
CRABP2 (UniProt P29373) | -0.063 | -0.125 | 0.076 | -0.066 | 0.006 | -0.004 | 0.061 | -0.049 | -0.036 | -0.02
CSNK2A1 (UniProt P68400) | -0.022 | 0.061 | 0 | 0.058 | -0.029 | 0.049 | -0.013 | 0.019 | 0.003 | -0.068
DHRS13 (UniProt Q6UX07) | 0.133 | 0.385 | 0.048 | -0.142 | 0.142 | 0.078 | -0.223 | -0.011 | -0.08 | -0.121
CLPTM1L (UniProt Q96KA5) | 0.037 | -0.005 | 0.006 | 0 | -0.016 | 0.011 | -0.026 | 0.046 | 0.016 | -0.069
